Values without a mark were called inactive. Inconclusive results are not listed. Entries that show only a call come without a potency. Active and inactive are the calls of the source. Calls come from the whole dose curve; as a rule, active = well fitted inhibition curve with a large enough effect; inconclusive = small, poorly fitted or top-dose-only effect; inactive = flat fitted curve, though single readings scatter.
Legend:
[1] = target: Glutathione peroxidase 1 (Homo sapiens) (UniProt P07203); test: Primary qHTS Assay for Inhibitors of Recombinant Selenoprotein Glutathione Peroxidase 1 (GPX1) (AID 1845191); note: nearly all actives have a fitted effect of over 65% in size
Chain of Glutathione peroxidase 1 (Homo sapiens) (P07203 whole entry, looked up): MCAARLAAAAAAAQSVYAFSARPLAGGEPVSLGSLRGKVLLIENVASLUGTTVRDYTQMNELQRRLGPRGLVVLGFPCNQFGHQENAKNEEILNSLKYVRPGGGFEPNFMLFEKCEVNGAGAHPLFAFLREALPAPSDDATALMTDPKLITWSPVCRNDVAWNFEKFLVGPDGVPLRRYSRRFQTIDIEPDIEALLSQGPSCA
How it was run: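 10 nM GPX1 + cpd, 30 min RT; start w/ 1 mM GSH, 0.5 mM cumene hydroperoxide, 0.5 mM NADPH, 100 nM GR, 0.01% BSA; buffer 50 mM Tris-HCl pH 7.5, 2 mM EDTA, 150 mM NaCl; Fl 340/450, 0 & 15 min.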

[2] = target: Phospholipid hydroperoxide glutathione peroxidase GPX4 (Homo sapiens) (UniProt P36969); test: Primary qHTS Assay for Inhibitors of Recombinant Selenoprotein Glutathione Peroxidase 4 (GPX4) (AID 1845192); note: nearly all actives have a fitted effect of over 65% in size; for activity change, negative = inhibition: series mostly up to about 50 µM
Chain of Phospholipid hydroperoxide glutathione peroxidase GPX4 (Homo sapiens) (P36969 whole entry, looked up): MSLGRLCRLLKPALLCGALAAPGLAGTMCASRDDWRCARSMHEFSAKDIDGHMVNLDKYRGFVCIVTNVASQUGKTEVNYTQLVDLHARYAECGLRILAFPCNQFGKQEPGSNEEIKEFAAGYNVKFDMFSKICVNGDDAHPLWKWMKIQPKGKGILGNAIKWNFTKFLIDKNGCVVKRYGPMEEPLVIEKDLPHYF
How it was run: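 NADPH consumption, followed by fluorescence at 340/450 nm between 0 and 15 min, reports GPX4 activity via coupled glutathione reductase (100 nM). Enzyme 200 nM was pre-exposed to compound 30 min; 0.5 mM cumene hydroperoxide and 1 mM GSH served as substrates.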

[3] = target: Luciferin 4-monooxygenase (Photinus pyralis) (UniProt P08659); test: Primary firefly luciferase (FLuc) qHTS assay for identification of artifact compounds. (AID 1845220); note: nearly all actives have a fitted effect of over 60% in size; note: potency is the fitted concentration of half-maximal effect; for activity change, negative = inhibition: series mostly up to about 54 µM
How it was run: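 Cell-free, 1536-well qHTS. Buffer pH 7.6 with 0.01% Tween-20 and 0.05% BSA; 10 uM D-luciferin, 10 uM ATP; 10 nM P. pyralis luciferase; luminescence after 5 min.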

| Structure (SMILES) | Potency [1] | Potency [2] | Potency [3] | activity change, negative = inhibition [3] |
| --- | --- | --- | --- | --- |
| COc1cc(/C=C/C(=O)OCC2OC(OC3(CO)OC(CO)C(O)C3O)C(O)C(O)C2O)ccc1O (stereo not given) | inactive | inactive | inactive |  |
| O=C(O)/C=C/c1ccc2occc2c1O[C@@H]1O[C@H](CO)[C@@H](O)[C@H](O)[C@H]1O | inactive | inactive | inactive |  |
| C=C1CC23CC1CCC2C12OC(=O)C(C)(C(O)CC1O)C2C3C(=O)O (stereo not given) | inactive | inactive | inactive |  |
| CC1(C)CC[C@]2(C(=O)O[C@@H]3O[C@H](CO)[C@@H](O)[C@H](O)[C@H]3O)[C@H](O)C[C@]3(C)C(=CCC4[C@@]5(C)CC[C@H](O[C@@H]6OC[C@@H](O)[C@H](O)[C@H]6O)[C@@](C)(C(=O)O)C5CC[C@]43C)[C@@H]2C1 (stereo not given in full) | inactive | inactive | inactive |  |
| C/C(=C\CC[C@H](CO)[C@@H]1CC[C@]2(C)C3=C(CC[C@@]12C)[C@@]1(C)CCC(=O)C(C)(C)C1CC3)C(=O)O (stereo not given in full) | inactive | inactive | inactive |  |
| C/C=C(\C)C(=O)OC1C2(O)CC3=C4CC(=O)OC(c5ccoc5)C4(C)CCC3C(C)(C2=O)C(C(OC(C)=O)C(=O)OC)C1(C)C (stereo not given) | inactive | inactive | inactive |  |
| COc1cc(O)cc(C)c1C(=O)O[C@H]1[C@@H](O)[C@@H](n2ccc(=O)[nH]c2=O)O[C@@H]1CO | inactive | inactive | inactive |  |
| C=C1CCC2(C(=O)OC3OC(CO)C(O)C(O)C3O)CCC3(C)C(=CCC4C5(C)CCC(OC6OC(CO)C(OC7OC(C)C(O)C(O)C7O)C(OC7OCC(O)C(O)C7O)C6O)C(C)(C)C5CCC43C)C2C1 (stereo not given) | inactive | inactive |  | 3.5% [at 11.6 µM] |
| C[C@]1(O)CC[C@@H]2C(C(=O)O)=CO[C@@H](O[C@@H]3O[C@H](COC(=O)/C=C/c4ccc(O)c(O)c4)[C@@H](O)[C@H](O)[C@H]3O)[C@@H]21 | inactive | inactive | inactive |  |
| CC1CCC2C(C(=O)O)=CC3(O)CC(C)(C)CC123 (stereo not given) | inactive | inactive | inactive |  |
| COc1cc([C@@H](O[C@@H]2O[C@H](CO)[C@@H](O)[C@H](O)[C@H]2O)[C@@H]2CO[C@H](c3ccc(O)c(OC)c3)[C@H]2CO)ccc1O | inactive | inactive | inactive |  |
| O=C(/C=C/c1ccc(O)cc1)O[C@@H]1C[C@@](O)(C(=O)O)C[C@@H](O)[C@@H]1O | inactive | inactive | inactive |  |
| Cc1c(O)cc2c(c1O)COC1(O)CCCOC21 (stereo not given) | inactive | inactive | inactive |  |
| CC1(C)CC[C@]2(C(=O)O)CC[C@]3(C)C(=CCC4[C@@]5(C)C[C@@H](O)[C@H](O)[C@](C)(CO)C5CC[C@]43C)[C@@H]2[C@@H]1O (stereo not given in full) | inactive | inactive | inactive |  |
| Cc1ncc([N+](=O)[O-])n1C[C@H](O)CN1CCOCC1 | inactive | inactive | inactive |  |
| C=C1C(OC(C)=O)CCC2(C)CCC(C(C)(C)O)CC12 (stereo not given) | inactive | inactive | inactive |  |
| O=C(CC1CC(c2ccc(F)cc2F)=NO1)N1CCOCC1 (stereo not given) | inactive | inactive | 2.13 µM (active) |  |
| CC(=O)NC1CC(=O)C23C(=O)NC(Cc4c[nH]c5ccccc45)C2C(C)=C(C)C(O)C3/C=C/CC(C)/C=C(/C)C(O)C1O (stereo not given) | inactive | inactive | inactive |  |
| CC1=C(CO)C2(C)CCCC(C)(C)C2C(O)C1O (stereo not given) | inactive | inactive | inactive |  |
| COc1cc(/C=C/C(=O)O[C@@H]2C[C@](O)(C(=O)O)C[C@@H](O)[C@H]2O)ccc1O | inactive | inactive | inactive |  |
| Cc1cn(-c2cc(NC(=O)c3ccc(C)c(Nc4nccc(-c5cnccn5)n4)c3)cc(C(F)(F)F)c2)cn1 | inactive | inactive | inactive |  |
| CC1(C)CCC2(C(=O)O)CCC3(C)C(=CCC4C5(C)CCC(O)C(C)(CO)C5C(O)CC43C)C2C1 (stereo not given) | inactive | inactive | inactive |  |
| CC(O)C(=O)/C=C/C=C/C(=O)OC1C=C2COC(=O)C2(O)C2(C)CCCC(C)(C)C12 (stereo not given) | inactive | inactive | inactive |  |
| COc1ccc2c(c1)N1C(=O)C[C@@]34C=CC[N@+]5([O-])CC[C@H]2[C@H](CC3)[C@@]145 | inactive | inactive | inactive |  |
| CC(=O)N[C@H](Cc1c[nH]c2ccccc12)C(=O)OCc1cc(C(F)(F)F)cc(C(F)(F)F)c1 | inactive | inactive | inactive |  |
| CC(CNS(=O)(=O)C(C)C)c1ccc(-c2ccc(C#N)cc2)cc1 (stereo not given) | inactive | inactive | inactive |  |
| CNC(=O)c1ccc2c(c1)CCO[C@H]2CCN1CCN(c2ccc(C(N)=O)cc2)CC1 | inactive | inactive | inactive |  |
| CC(C)Oc1ccc(-c2nc(-c3cccc4c3CCC4NCCC(=O)O)no2)cc1C#N (stereo not given) | inactive | inactive | inactive |  |
| COc1cc(O)cc2c1C(=O)OC(C)CCCCCCC2 (stereo not given) | inactive | inactive | inactive |  |
| C=CC(C)(CC/C=C(\C)C(=O)OC)OC1OC(COC(=O)CC(C)(O)CC(=O)O)C(O)C(O)C1O (stereo not given) | inactive | inactive | inactive |  |

— PubChem BioAssay (NCATS)
